A selection: hits, their analogues and other compounds. The true share with any hit is near 5.7%.
PI5P4K alpha inh = qHTS for Inhibitors of phosphatidylinositol 5-phosphate 4-kinase (PI5P4K). 330,000 tested, 1.2% active. Phosphatidylinositol 5-phosphate 4-kinase type-2 alpha (Homo sapiens), P48426. AID 652105, 2013. PI5P4Kalpha enzyme, ADP-Glo luminescence, 60 min; stronger effect = lower value. max response, %; active = max response of -50% or lower; inconclusive = between -30% and -50%; inactive = -30% or higher; also: value at the top dose of about 77 µM; % is scaled to controls: 0 for no effect and ±100 for the full control effect
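qHTS, 1536-well: enzyme/substrate mix, compound by pin tool, 5 microM ATP final; RT 60 min; ADP-Glo reagents 1 (45 min) then 2 (30 min); luminescence.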
BAZ2B inh = qHTS Assay for Inhibitors of BAZ2B; Bromodomain adjacent to zinc finger domain protein 2B (Homo sapiens), Q9UIF8; AlphaScreen BAZ2B-H3K14Ac peptide displacement; Potency, µM (doses to about 114 µM), for inactives: top-dose activity change, negative = inhibition, actives largely listed as inhibitors; 360,000 tested, 4.4% active; also: potency is read from the fitted curve at half-maximal effect; % is scaled to controls: 0 for no effect and ±100 for the full control effect; nearly all actives have a fitted effect of over 60% in size
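AlphaScreen luminescence quantifies BAZ2B engagement of H3K14Ac peptide; the protein and biotinylated peptide are both at 50 nM final, buffer PBS pH 7.4 with 0.01% Tween-20, all steps at room temperature.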
L3MBTL1 block = qHTS Assay for the Inhibitors of L3MBTL1 | AlphaScreen L3MBTL1–H3K9me1 peptide binding | Potency, µM (series often up to 57.1 µM), without a hit: at the top dose activity, negative = inhibition, most hits filed as inhibitors | 230,000 tested, 0.66% active; also: potency is read from the fitted curve at half-maximal effect; % is scaled to controls: 0 for no effect and ±100 for the full control effect; nearly all actives have a fitted effect of over 60% in size
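Read-out is AlphaScreen signal from streptavidin donor and nickel chelate acceptor beads (10 ug/mL final each) bridging L3MBTL1 (50 nM) and biotinylated K9-monomethylated H3(1-15) peptide (75 nM), after 30 min compound exposure at room temperature.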
JMJD2E inh = qHTS Assay for Inhibitors of Human Jumonji Domain Containing 2E (JMJD2E); 230,000 tested, 1.6% active; Potency, µM (top dose mostly 57.1 µM), inactives show at the highest dose activity change, negative = inhibition, actives largely listed as inhibitors; JMJD2E catalytic domain, FDH-coupled NADH fluorescence (FDH is formaldehyde dehydrogenase); active = well fitted inhibition curve with a large enough effect, not every such curve was filed as active; inconclusive = small, poorly fitted or top-dose-only effect, or another doubt; inactive = no such curve, though single readings can be large or run the other way;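 also: potency is read from the fitted curve at half-maximal effect; 0% = wells with enzyme and -100% = buffer wells without enzyme; nearly all actives have a fitted effect of over 50% in size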
JMJD2A Tudor = qHTS Assay for Inhibitors of JMJD2A-Tudor Domain | AlphaScreen JMJD2A-Tudor / H3K4me3 peptide binding | AID 504339, 2011 | Potency, µM (titrated, usually from 114 µM), inactives show at the top dose activity change, negative = inhibition, usual class: inhibitors | 390,000 tested, 4.4% active; also: potency is read from the fitted curve at half-maximal effect; % is scaled to controls: 0 for no effect and ±100 for the full control effect; nearly all actives have a fitted effect of over 50% in size
Target sequence (O75164 whole entry, looked up, the tested form may be a part): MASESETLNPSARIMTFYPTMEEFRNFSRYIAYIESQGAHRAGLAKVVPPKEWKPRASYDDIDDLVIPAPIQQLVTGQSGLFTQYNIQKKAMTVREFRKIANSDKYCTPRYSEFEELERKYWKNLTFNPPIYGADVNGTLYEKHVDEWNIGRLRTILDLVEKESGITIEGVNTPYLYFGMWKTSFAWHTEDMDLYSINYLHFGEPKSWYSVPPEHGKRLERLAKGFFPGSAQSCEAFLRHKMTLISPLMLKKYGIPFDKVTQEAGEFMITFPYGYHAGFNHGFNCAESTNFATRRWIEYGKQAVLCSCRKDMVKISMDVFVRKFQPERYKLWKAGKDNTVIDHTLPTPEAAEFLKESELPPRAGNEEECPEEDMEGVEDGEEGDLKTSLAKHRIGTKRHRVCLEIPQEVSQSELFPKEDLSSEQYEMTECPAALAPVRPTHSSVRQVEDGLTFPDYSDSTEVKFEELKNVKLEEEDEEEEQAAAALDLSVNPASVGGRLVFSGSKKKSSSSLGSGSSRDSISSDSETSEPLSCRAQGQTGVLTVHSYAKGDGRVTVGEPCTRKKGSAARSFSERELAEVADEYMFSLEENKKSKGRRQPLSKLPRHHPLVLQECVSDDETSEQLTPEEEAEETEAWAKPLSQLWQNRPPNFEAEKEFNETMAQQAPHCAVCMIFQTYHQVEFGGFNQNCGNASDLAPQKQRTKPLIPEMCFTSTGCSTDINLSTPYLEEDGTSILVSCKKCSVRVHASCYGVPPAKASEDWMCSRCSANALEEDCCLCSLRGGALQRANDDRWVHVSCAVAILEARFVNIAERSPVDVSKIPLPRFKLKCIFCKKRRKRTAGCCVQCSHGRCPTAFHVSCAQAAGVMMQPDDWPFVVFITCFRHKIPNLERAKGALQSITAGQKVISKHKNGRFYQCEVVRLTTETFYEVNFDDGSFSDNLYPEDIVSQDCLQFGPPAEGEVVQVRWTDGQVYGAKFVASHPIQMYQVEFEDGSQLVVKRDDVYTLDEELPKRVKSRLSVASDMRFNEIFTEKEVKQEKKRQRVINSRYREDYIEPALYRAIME
HP1b binding inh = HTS for Inhibitors of HP1-beta Chromodomain Interactions with Methylated Histone Tails | Chromobox protein homolog 1 (Homo sapiens), P83916 | AlphaScreen HP1-beta / biotin-H3K9me3 peptide binding | Potency, µM (titrated, usually from 114 µM), without a hit: top-dose activity change, negative = inhibition, most hits filed as inhibitors | 390,000 tested, 0.56% active | AID 540317, 2011; also: potency is read from the fitted curve at half-maximal effect; nearly all actives have a fitted effect of over 70% in size
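HP1-beta protein (50 nM final) preincubated 30 min at room temperature with biotinylated H3(1-18)K9me3 peptide (50 nM) in PBS pH 7.4, 0.01% Tween-20, then compound added for 30 min. AlphaScreen streptavidin donor/nickel chelate acceptor beads (10 ug/mL final), 30 min dark, luminescence read.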
* marks the source's active call; other numbers are inactive results; ? = inconclusive; . = not tested or not shown; [ ] = remark or other dose. Unless noted, calls follow the shape of the dose curve; as a rule, active = well fitted inhibition curve with a large enough effect; inconclusive = small, poorly fitted or top-dose-only effect; inactive = no such curve, though single readings can be large or run the other way.

SMILES	PI5P4K alpha inh	BAZ2B inh	L3MBTL1 block	JMJD2E inh	JMJD2A Tudor	HP1b binding inh
O=C1Cc2cc(S(=O)(=O)N3CCN(c4ccc(C(F)(F)F)cc4)CC3)ccc2N1	.	.	.	.	-30%[229 µM]	.
COc1cc(/C=N/NC(=O)C(N)=O)ccc1OCC(=O)N1C(C)CCCC1C (stereo unspecified)	2	8%	.	-6%	-10%	23%
CCOC(=O)C1CCN(Cc2nc3ccccc3c(=O)n2-c2ccc(OCC)cc2)CC1	.	-6%	-4%	1%	-11%	31%
Cc1occc1-c1nnc(SCC(=O)c2ccc(F)cc2)n1Cc1ccco1	-14	50µM*	-23%[11.4 µM]	-3%	-30%	-3%
Cn1cccc1-c1nc2ccc(NC(=O)c3ccco3)cc2[nH]1	-1	50µM*	.	-8%	?	?
CCCc1nnc2n1N=C(c1ccc([N+](=O)[O-])cc1)CS2	2	-27%	0%	-3%	-9%	21%
Cc1ccc(Cl)cc1NC(=O)Nc1cn(CC(C)C)c(=O)c2ccccc12	.	-2%	.	.	10%	24%
Cc1sc(N/N=C/c2cccs2)nc1-c1ccccc1	-4	-27%	-7%	-10%	25µM*	?
COCCCNC(=O)c1ccccc1Oc1ccccc1	-7	3%	0%	6%	3%	24%
O=C(O)c1ccc2c(c1)C1C=CCC1C(c1ccncc1)N2 (stereo unspecified)	-4	56µM*	.	14µM*	-3%	27%
C/C(=N\NC(=O)c1ccncc1)c1ccc(N(C)C)cc1	-30	-2%	7%	55%	18µM*	-10%
O=c1nccc(N/N=C/c2ccccc2O)[nH]1	-24	50µM*	.	.	?	25%[57 µM]
Cc1oc(-c2cccc(Cl)c2)nc1Cn1c(SCc2ccc(F)cc2)nc2cccnc21	.	-13%	.	.	-23%	35%
O=C(CC1N=C2c3ccccc3N=C(SCc3ccc(F)cc3)N2C1=O)NCc1ccco1 (stereo unspecified)	-14	-38%	-3%	?	?	24%
CCn1c(C)c(C)c2cc(C(=O)NCCc3cc(OC)c(OC)c(OC)c3)ccc21	.	45µM*	.	.	?	-12%
CN(C)c1ccc2c(=O)c3ccccc3oc2n1	7	.	.	.	.	.
CCOC(=O)c1ccc(NC(=O)c2nccnc2C(=O)O)cc1	2	?	29%	?	40µM*	15%
CN(C)c1ccc(C(CNC(=O)c2ccc(C(C)(C)C)cc2)N2CCCC2)cc1 (stereo unspecified)	.	28µM*	.	.	45µM*	?
Cc1cc(C(=O)NCc2ccccc2Cl)c2c(C)nn(-c3ccccc3)c2n1	.	6%[57.1 µM]	.	.	-1%	-4%
CCn1c(=O)n(-c2ccc3c(c2)OCO3)c2nc(-c3ccc(C(C)C)cc3)nc(C(N)=O)c21	.	-6%	.	.	-7%	23%
Cc1cccc(Nc2nnc(SCC(=O)c3ccc(O)cc3O)s2)c1	-15	-5%	.	.	-27%	38%
COCCCn1c(-c2ccc(Cl)cc2)n[nH]c1=S	2	-17%	.	-6%	7.9µM*	-11%
CC(C)CNC(=O)CSc1nnc(CN2CCCCCC2=O)n1-c1ccccn1	.	.	0%	3%	-4%	-7%
O=C(NC(NC(=S)Nc1ccccc1C(=O)O)C(Cl)(Cl)Cl)c1ccco1 (stereo unspecified)	-21	-2%	8%	?	79µM*	-27%
COc1cccc(C(=O)CN2CCN(S(=O)(=O)c3ccc(Cl)cc3)CC2)c1	.	-17%	.	.	-16%	40%
SMILES	PI5P4K alpha inh	BAZ2B inh	L3MBTL1 block	JMJD2E inh	JMJD2A Tudor	HP1b binding inh
O=C(CSc1nnc2scc(-c3ccc(Cl)cc3)n12)Nc1ccccc1F	.	-1%	.	.	-12%	35%
Cc1ccc(CNC(=O)CN2C(=O)C3CCCCN3c3ccc(C(=O)N(C)C)cc32)cc1 (stereo unspecified)	.	3%	.	.	1%	25%[57 µM]
COc1cc(/C=C2\SC(=Nc3ccc(O)cc3)NC2=O)cc(OC)c1OC	-3	-11%	.	-24%	-22%	-18%
COc1ccccc1C(=O)Nc1nnc(S(=O)(=O)N(C)c2ccc(Cl)cc2)s1	.	13%	.	.	0%	44%
Cc1ccc2sc(NC(=O)C3CC3)nc2c1C	13	-16%	.	.	-4%	29%
CNc1oc(Cc2ccccc2)nc1S(=O)(=O)c1ccccc1	-85*	4%	.	-25%	3.2µM*	?
CCN(CC)S(=O)(=O)c1ccc2c(c1)N(CC(=O)NCCc1ccc(OC)c(OC)c1)C(=O)CO2	.	-9%	.	.	-17%	52%
CC1(C)CC2(CC(c3ccccc3F)c3ccc(O)c(O)c3O2)NC(=S)N1 (stereo unspecified)	-56*	45µM*	-22%	10µM*	40µM*	?
COC(=O)c1cc(S(=O)(=O)N2CCCCCC2)c[nH]1	-1	-1%	-2%	.	-10%	29%
CCOc1ccc(-c2c(C)sc3nc[nH]c(=O)c23)cc1	-11	0%	-1%	.	89µM*	48%
COc1cc(Cl)c(C)cc1NC(=O)CSCC#N	.	-3%	3%	1%	0%	46%
COc1ccc(Cl)cc1NC(=O)CSc1nnc(C)n2c1cc1sccc12	.	-10%	.	.	-6%	54%
Cc1csc(NC(=O)c2nc3nc(C)cc(C)n3n2)n1	-4	?	5%	5%	79µM*	4%
CCOc1cc(CNC(=O)C2COc3ccccc3C2)cc(OCC)c1OCC (stereo unspecified)	.	-1%	.	.	-10%	21%[57 µM]
CCCC(=O)NC(c1ccc(OC)cc1)c1ccc2cccnc2c1O (stereo unspecified)	3	20µM*	?	22µM*	79µM*	8%
CC1CCCN(c2ccc3nc4ccccc4c(=O)n3n2)C1 (stereo unspecified)	3	6%	.	-10%	79µM*	33%
N=C1C=CC=C2C1=NC1(CCCCC1)N2O	.	45µM*	-29%	?	?	?
COc1ccccc1OCC(=O)Nc1cc2c(cc1C(=O)O)OCCCO2	-9	-20%	.	.	79µM*	48%
COc1cnc(-c2ccccn2)nc1Oc1ccc(Cl)c2ccccc12	15	-37%	-16%	1%	-35%	19%
Cc1cc(/C=N/NC(=O)c2ccccn2)c(C)n1-c1cccc([N+](=O)[O-])c1	-7	45µM*	-2%	?	?	?
Cc1[nH]n(-c2ccccc2)c(=O)c1/C=N/NC(=O)COc1ccccc1[N+](=O)[O-]	-19	79µM*	-5%	-10%	79µM*	15%
